This note sets out measurements from PubChem BioAssay AID2796 (The Scripps Research Institute Molecular Screening Center, 2010).

SMILES strings stand for the structures. The whole screen tested about 320,000 compounds, of which about 8,000 (2.5%) were called active. Rule as the data show it: active = activation above about 47%; inactive = the rest. Only a selection was taken, and actives are over-represented in it overall.

The experiment deals with Aryl hydrocarbon receptor (Homo sapiens) (UniProt P35869). The experiment is described as follows: AHR activators, primary screen, cell-based, luminescence, luciferase reporter, human (AID 2796).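 Also: 0% = vehicle wells and 100% = reference agonist.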 The settings on record: AHR-responsive luciferase reporter cells, at 5 µM, active compounds read high.
Sequence of Aryl hydrocarbon receptor (Homo sapiens) (P35869 whole entry, looked up): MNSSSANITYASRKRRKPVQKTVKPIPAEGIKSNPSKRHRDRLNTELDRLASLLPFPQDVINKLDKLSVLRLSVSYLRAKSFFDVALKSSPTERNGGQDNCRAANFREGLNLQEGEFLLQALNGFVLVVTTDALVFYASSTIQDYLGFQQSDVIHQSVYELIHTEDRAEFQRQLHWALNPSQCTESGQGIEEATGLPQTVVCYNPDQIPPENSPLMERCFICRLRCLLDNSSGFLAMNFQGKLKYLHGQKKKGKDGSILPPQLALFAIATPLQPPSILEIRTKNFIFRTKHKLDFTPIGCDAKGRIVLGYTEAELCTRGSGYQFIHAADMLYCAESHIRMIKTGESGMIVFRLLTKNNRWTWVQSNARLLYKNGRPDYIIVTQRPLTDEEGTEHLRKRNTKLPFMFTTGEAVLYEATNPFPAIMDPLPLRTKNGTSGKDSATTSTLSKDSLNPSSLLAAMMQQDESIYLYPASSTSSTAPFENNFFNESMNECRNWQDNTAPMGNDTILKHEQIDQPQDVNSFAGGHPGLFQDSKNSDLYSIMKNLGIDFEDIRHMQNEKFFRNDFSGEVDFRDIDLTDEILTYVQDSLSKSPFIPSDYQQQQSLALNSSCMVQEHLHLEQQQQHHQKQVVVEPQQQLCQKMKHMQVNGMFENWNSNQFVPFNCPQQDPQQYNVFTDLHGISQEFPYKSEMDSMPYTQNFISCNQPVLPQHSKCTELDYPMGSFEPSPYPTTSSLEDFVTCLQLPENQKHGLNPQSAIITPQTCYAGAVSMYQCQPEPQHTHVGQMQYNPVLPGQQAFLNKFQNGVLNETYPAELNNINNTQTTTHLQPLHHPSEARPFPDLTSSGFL
Take `O=C(Cc1ccccc1)N/N=C/c1ccc(Cl)cc1Cl`: the activation was 1.3% (inactive).

With `O=C(Cn1cncn1)N/N=C/c1c2ccccc2cc2ccccc12`, the activation is 84.8% (active).

Turning to `COc1ccc(Nc2nc(-c3cccnc3)nc3ccccc23)cn1`, the activation was -0.65% (inactive).

As for `O=C(CSc1nc2ccccc2[nH]1)Nc1nc(-c2ccccc2)c(-c2ccccc2)o1`, the activation was 5.78% (inactive).

On to `Cc1cccc(N=Nc2c(O)[nH]c3ccc(F)cc23)c1`, for which the activation is 93% (active).

On to `COc1ccc(NC(=O)c2cc([N+](=O)[O-])ccc2NC(=O)CNC2CCCCC2C)c(OC)c1` (centres undefined), for which the activation was 47.4% (active).

Turning to `CNS(=O)(=O)c1ccc(C(=O)NCC(=O)NCCc2ccc3c(c2)OCCO3)cc1`, the activation is -1.1% (inactive).

Turning to `CCc1ccc(NC(=O)c2ccc(Cn3cc([N+](=O)[O-])cn3)cc2)cc1`, the activation was 3.58% (inactive).

Turning to `Cc1nc(NC(CC(C)C)C(=O)O)c2nc(C)oc2n1` (centres undefined), the activation is 1.08% (inactive).

With `CCOC(=O)c1cc2ccccc2n1CC(=O)c1ccccc1`, the activation is 24% (inactive).

Regarding `O=C(CCNS(=O)(=O)c1ccccc1)NCCSc1ccc(Br)cc1`, the activation was -0.18% (inactive).

Take `CSCCC(NC(=O)COc1ccccc1)C(=O)N(C)CC(=O)Nc1ccc(C)cc1` (centres undefined): the activation was 1.75% (inactive).

As to `COC(=O)c1c(NC(C)=O)sc(C(=O)Nc2ccccc2OC)c1C`, the activation was 47.1% (active).

Turning to `CCn1c(CN2C(=O)CSc3ccccc32)n[nH]c1=S`, the activation was 1.51% (inactive).

Regarding `Cc1ccc(C)c(NC(=O)COC(=O)CSc2ccccc2)c1`, the activation is -0.94% (inactive).

In the case of `CCOC(=O)c1cc(C#N)c(N2CCCCC2)nc1-c1ccccc1`, the activation was 13.2% (inactive).

Consider `COc1ccccc1CN1CC(C(=O)NCCc2cn[nH]c2)CCC1=O` (centres undefined), for which the activation was 2.31% (inactive).

As to `CCOC(=O)c1nc(C)n(-c2ccc(Cl)cc2Cl)n1`, the activation is 2.68% (inactive).

On to `O=S(=O)(Nc1ccc(Oc2ncccn2)c(Cl)c1)c1ccc(F)cc1`, for which the activation is -0.48% (inactive).

Regarding `CCCCC/C=C/C1=CC(=O)C[C@H](c2ccc(Cl)cc2)C1`, the activation was 0.78% (inactive).

For `Cc1ccc(-c2noc(CNC(=O)c3ccoc3C)n2)cc1`, the activation was 6.22% (inactive).

`CC(C)C(NC(=O)c1cccc(S(=O)(=O)N2CCOCC2)c1)C(=O)NCCc1ccccn1` (centres undefined): the activation is -6.5% (inactive).

Regarding `Cc1cnc(C(=O)OCc2c(C)cc(C(C)(C)C)cc2C)cn1`, the activation was 3.96% (inactive).

Take `O=C(COc1ccc(Cl)cc1)Nc1ccccc1CO`: the activation was 62.6% (active).

`Cn1cccc1C(=O)OCC(=O)NCCc1ccccc1`: the activation was 7.54% (inactive).

For the molecule `COc1cccc2sc3cc(NCC[C@@H]4CCCN4C)ccc3c(=O)c12`, the activation is 72.2% (active).

As for `c1c2c(cc3sc(N4CCCCC4)nc13)OCCO2`, the activation is -13.2% (inactive).

With `Cc1cc(C)nc(NC(=O)c2cccc([N+](=O)[O-])c2)c1`, the activation was 40.8% (inactive).

In the case of `CC1CC(=O)Nc2ccccc2N1C(=O)COc1ccc2cc(Br)ccc2c1` (centres undefined), the activation is 2.14% (inactive).
